Results filed as inconclusive are left out. A call without a number means that no potency is given here. Active and inactive are the calls of the source. The call rests on the fitted dose curve; in most records, active means well fitted curve in the direction sought with a large enough effect in the repeat runs; inconclusive means weak or mixed curves; inactive means no such curve, though single readings can be large; an effect the other way counts as inactive or inconclusive.
Experiment: A CellTox Green Cytotoxicity Assay to monitor cytotoxicity in HepG2 cells - 40 hour (AID 1224879); further: nearly all actives have a fitted effect of over 40% in size
Conditions: CellTox Green fluorescence; series mostly up to 76.8 µM
Summary of the method: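 HepG2 cells were seeded together with the CellTox Green dye at 600 cells/well, left 5 h at 37 C/5% CO2, then given compounds in DMSO. Fluorescence from dye bound to dead-cell DNA was read repeatedly over 40 h of treatment at 37 C.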

SMILES | Potency | cytotoxicity increase
Brc1ccccc1 | inactive | 
C[C@]12CC[C@H]3[C@@H](CCC4=CC(=O)CC[C@@H]43)[C@@H]1CC[C@@H]2OC(=O)CCC1CCCCC1 | inactive | 
Cn1sc(Cl)cc1=O | inactive | 
c1ccoc1 | inactive | 
O=C1c2ccccc2C(=O)C1C(=O)C(c1ccccc1)c1ccccc1 | inactive | 
NCC(CC(=O)O)c1ccc(Cl)cc1 (stereo unspecified) |  | -9.33% [at 0.29 µM] (inactive)
CCOS(C)(=O)=O | inactive | 
O=C(NCc1cccnc1)Nc1ccc([N+](=O)[O-])cc1 | inactive | 
Cc1ccccc1CCl | inactive | 
ClCCCCBr | inactive | 
Nc1ccc([N+](=O)[O-])cc1[N+](=O)[O-] | inactive | 
CN1C(=O)NC(=O)C(C)(C2=CCCCC2)C1=O (stereo unspecified) | inactive | 
O=C(CBr)Nc1ccc(Cl)cc1C(=O)c1ccccc1F | inactive | 
C=CC(=O)OCC(C)O (stereo unspecified) | inactive | 
CC1C(=O)C[C@]2(C(C)C)C[C@H]12 (stereo partly specified) | inactive | 
CCCCCCCCCCOC(=O)c1ccccc1C(=O)OCCCCCCCCCC | inactive | 
CCCN(CCC)c1c([N+](=O)[O-])cc(S(C)(=O)=O)cc1[N+](=O)[O-] | inactive | 
CCc1ccc(C(=O)NN(C(=O)c2cc(C)cc(C)c2)C(C)(C)C)cc1 | inactive | 
Clc1cc(Cl)c(Cl)c(Cl)c1 | inactive | 
CC(C)(OO)c1ccccc1 | inactive | 
Nc1ccc(N=Nc2ccc(-c3ccc(N=Nc4c(S(=O)(=O)O)cc5cc(S(=O)(=O)O)c(N=Nc6ccccc6)c(O)c5c4N)cc3)cc2)c(N)c1 | inactive | 
CC(=O)C(C)(C)C | inactive | 
C[N+](C)(C)CCCl | inactive | 
CCOP(=S)(OCC)SCSCC | inactive | 
O=C(O)COc1ccc(Cl)cc1 | inactive | 
ClCc1cccc(Cl)c1 | inactive | 
COC1=CC(=O)O[C@@H](CCc2ccccc2)C1 | inactive | 

Experiment: qHTS RealTime-Glo MT Cell Viability Assay in HEK293 cells - 0 hour (AID 1224880); further: top concentration of the series differs between compounds; nearly all actives have a fitted effect of over 45% in size
Conditions: RealTime-Glo luminescence; series mostly up to 76.8 µM
Summary of the method: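 HEK293 cells mixed with RealTime-Glo reagents (NanoLuc plus cell-permeant prosubstrate) at 600 cells/well, preincubated 5 h at 37 C/5% CO2, then given 23 nL compound in DMSO. Nonlytic luminescence from viable cells was read at 0, 8, 16, 24, 32 and 40 h.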

SMILES | Potency | activity change, negative = cytotoxicity
C#CCOC(C(=O)OCCN(C)C)(c1ccccc1)c1ccccc1 | inactive | 
C[C@]12CC[C@H]3[C@@H](CCC4=CC(=O)CC[C@@H]43)[C@@H]1CC[C@@H]2OC(=O)CCC1CCCCC1 | inactive | 
CC(C)O.CC(C)O.OCCN(CCO)CCO.OCCN(CCO)CCO.[Ti] | inactive | 
NCC(CC(=O)O)c1ccc(Cl)cc1 (stereo unspecified) |  | -1.28% [at 0.29 µM] (inactive)
Cc1ccccc1CCl | inactive | 
COP(=S)(OC)Oc1cc(Cl)c(I)cc1Cl | inactive | 
CN1C(=O)NC(=O)C(C)(C2=CCCCC2)C1=O (stereo unspecified) | inactive | 
O=C(CBr)Nc1ccc(Cl)cc1C(=O)c1ccccc1F | inactive | 
C=CCC1([C@H](C)CCC)C(=O)NC(=O)NC1=O | inactive | 
COc1cc(Cl)c(OC)cc1Cl | inactive | 
CCCCCCCCCCOC(=O)c1ccccc1C(=O)OCCCCCCCCCC | inactive | 
CCc1ccc(C(=O)NN(C(=O)c2cc(C)cc(C)c2)C(C)(C)C)cc1 | inactive | 
Nc1ccc(N=Nc2ccc(-c3ccc(N=Nc4c(S(=O)(=O)O)cc5cc(S(=O)(=O)O)c(N=Nc6ccccc6)c(O)c5c4N)cc3)cc2)c(N)c1 | inactive | 
N#Cc1ccc(Cl)cc1 | inactive | 
C[N+](C)(C)CCCl | inactive | 
CN1C[C@H](CNC(=O)OCc2ccccc2)C[C@@H]2c3cccc4c3c(cn4C)C[C@H]21 | inactive | 
CCOP(=S)(OCC)SCSCC | inactive | 
ClCc1cccc(Cl)c1 | inactive | 
COCC(C)N(C(=O)CCl)c1c(C)csc1C (stereo unspecified) | inactive | 

Experiment: A CellTox Green Cytotoxicity Assay to monitor cytotoxicity in HEK293 cells - 32 hour (AID 1224881); further: nearly all actives have a fitted effect of over 40% in size
Conditions: CellTox Green fluorescence; series mostly up to 76.8 µM
Summary of the method: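 HEK293 cells premixed with CellTox Green dye were seeded at 600 cells/well and left 5 h at 37 C/5% CO2 before pin transfer of 23 nL compound in DMSO. Fluorescence from dye bound to dead-cell DNA was read during 40 h treatment.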

SMILES | Potency | cytotoxicity increase
C#CCOC(C(=O)OCCN(C)C)(c1ccccc1)c1ccccc1 | inactive | 
Brc1ccccc1 | inactive | 
C[C@]12CC[C@H]3[C@@H](CCC4=CC(=O)CC[C@@H]43)[C@@H]1CC[C@@H]2OC(=O)CCC1CCCCC1 | inactive | 
Cn1sc(Cl)cc1=O | inactive | 
CC(C)O.CC(C)O.OCCN(CCO)CCO.OCCN(CCO)CCO.[Ti] | inactive | 
c1ccoc1 | inactive | 
O=C1c2ccccc2C(=O)C1C(=O)C(c1ccccc1)c1ccccc1 | inactive | 
NCC(CC(=O)O)c1ccc(Cl)cc1 (stereo unspecified) |  | -17.2% [at 0.29 µM] (inactive)
CCOS(C)(=O)=O | inactive | 
O=C(NCc1cccnc1)Nc1ccc([N+](=O)[O-])cc1 | inactive | 
Cc1ccccc1CCl | inactive | 
ClCCCCBr | inactive | 
COP(=S)(OC)Oc1cc(Cl)c(I)cc1Cl | inactive | 
Nc1ccc([N+](=O)[O-])cc1[N+](=O)[O-] | inactive | 
CN1C(=O)NC(=O)C(C)(C2=CCCCC2)C1=O (stereo unspecified) | inactive | 
O=C(CBr)Nc1ccc(Cl)cc1C(=O)c1ccccc1F | inactive | 
C=CC(=O)OCC(C)O (stereo unspecified) | inactive | 
CC1C(=O)C[C@]2(C(C)C)C[C@H]12 (stereo partly specified) | inactive | 

SMILES | Potency | cytotoxicity increase
C=CCC1([C@H](C)CCC)C(=O)NC(=O)NC1=O | inactive | 
COc1cc(Cl)c(OC)cc1Cl | inactive | 
CCCCCCCCCCOC(=O)c1ccccc1C(=O)OCCCCCCCCCC | inactive | 
CCCN(CCC)c1c([N+](=O)[O-])cc(S(C)(=O)=O)cc1[N+](=O)[O-] | inactive | 
CCc1ccc(C(=O)NN(C(=O)c2cc(C)cc(C)c2)C(C)(C)C)cc1 | inactive | 
Clc1cc(Cl)c(Cl)c(Cl)c1 | inactive | 
CC(C)(OO)c1ccccc1 | inactive | 
Nc1ccc(N=Nc2ccc(-c3ccc(N=Nc4c(S(=O)(=O)O)cc5cc(S(=O)(=O)O)c(N=Nc6ccccc6)c(O)c5c4N)cc3)cc2)c(N)c1 | inactive | 
N#Cc1ccc(Cl)cc1 | inactive | 
CC(=O)C(C)(C)C | inactive | 
C[N+](C)(C)CCCl | inactive | 
CN1C[C@H](CNC(=O)OCc2ccccc2)C[C@@H]2c3cccc4c3c(cn4C)C[C@H]21 | inactive | 
CCOP(=S)(OCC)SCSCC | inactive | 
O=C(O)COc1ccc(Cl)cc1 | inactive | 
ClCc1cccc(Cl)c1 | inactive | 
COCC(C)N(C(=O)CCl)c1c(C)csc1C (stereo unspecified) | inactive | 
COC1=CC(=O)O[C@@H](CCc2ccccc2)C1 | inactive | 

From PubChem BioAssay (Tox21)
